# Screening data deposited in PubChem by National Center for Advancing Translational Sciences (NCATS).
# A selection: hits, their analogues and other compounds. The true share with any hit is near 6.2%.
# HT1080-NT tox = kills 2HG-producing HT-1080-NT fibrosarcoma cells | Potency, µM (highest dose often 46.1 µM), for the others: top-dose activity, negative = less viability, hits mostly cytotoxic | HT-1080-NT fibrosarcoma viability, CellTiter-Glo ATP luminescence, 48 h | hit rate 1.6% among 360,000 | AID 686970;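 further: NT is the 2HG producing partner of a matched IDH1 knockdown line; 0% = DMSO-treated cells and -100% = media-only wells without cells; nearly all actives have a fitted effect of over 55% in size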
#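 Compounds were tested in concentration-response format on HT-1080-NT cells for 48 hours at 37 degrees C. Cell viability came from CellTiter-Glo luminescence; curves were classified by r2, response magnitude and activity.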
# ATXN viability = cell viability loss in ATXN counter-screen; Potency, µM (series often up to 56.7 µM), usual class: cytotoxic; S2 cells (HEK-293 line with an ATXN2-luciferase reporter) viability, CellTiter-Fluor protease fluorescence, 24 h; AID 651635; hit rate 0.49% among 400,000; further: nearly all actives have a fitted effect of over 40% in size
# ATXN2 expr inh = ATXN2 expression inhibition | HEK-293 ATXN2-luciferase reporter, luminescence, 24 h | Potency, µM (series often up to 57 µM), without a hit: at the top dose activity change, negative = inhibition, most hits filed as inhibitors | hit rate 0.72% among 360,000 | AID 1745845; further: on the % scale 0 is the no-effect control and ±100 the full control effect; nearly all actives have a fitted effect of over 55% in size
#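 ATXN2-luciferase reporter cells (luciferase flanked by upstream and downstream ATXN2 gene portions) were treated 24 h at 37 °C with compounds at up to 57 uM. SteadyGlo luminescence gave expression; GF-AFC fluorescence gave viability.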
# KB-V1 MDR tox = kills drug-selected multidrug resistant KB-V1 cells. KB-V1 MDR cells viability, CellTiter-Glo, 72 h. Potency, µM (top dose mostly 46.1 µM), usual class: cytotoxic. hit rate 3.4% among 400,000; further: on the % scale 0 is the no-effect control and ±100 the full control effect; nearly all actives have a fitted effect of over 60% in size
#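 KB-V1 MDR subline cells in DMEM (phenol-red free, 10% FBS) exposed to compounds in qHTS concentration series for 72 h at 37 degrees C. Viability read by CellTiter-Glo luminescence; concentration-effect curves fitted after normalization and correction.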
# KB-3-1 cytotox = kills parental KB-3-1 adenocarcinoma cells | KB-3-1 viability, CellTiter-Glo ATP luminescence, 72 h | Potency, µM (top dose mostly 46.1 µM), usual class: cytotoxic | hit rate 1.4% among 400,000 | AID 1347075; further: on the % scale 0 is the no-effect control and ±100 the full control effect; nearly all actives have a fitted effect of over 60% in size
#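 Screening of KB-3-1 cells (DMEM, 10% FBS, phenol-red free) ran from lowest to highest compound concentration; after 72 h at 37 °C viability was read luminescently and curves fitted.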
# HT1080 IDH1KD tx = kills HT-1080 cells with IDH1 knockdown; AID 686971; hit rate 2% among 360,000; HT-1080 IDH1 knockdown viability, ATP luminescence, 48 h; Potency, µM (series often up to 46.1 µM), for the others: at the highest dose activity, negative = toxicity, usual class: cytotoxic;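 further: 0% = DMSO wells and -100% = cell-free medium wells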
#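 Cytotoxicity counter-line: IDH1KD HT-1080, 48 h, CellTiter-Glo. Curves classed by r2, magnitude and activity.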
# Starred values were filed as active, the others as inactive; i = inactive; ? = inconclusive; nt = no result given; ! = a repeat was not active; [ ] = another dose, or the depositor's remark. The call rests on the fitted dose curve; in most records, active means well fitted curve in the direction sought with a large enough effect; inconclusive means small, poorly fitted or top-dose-only effect, or another doubt; inactive means no such curve, though single readings can be large; an effect the other way counts as inactive or inconclusive. Potency means the concentration at half of the fitted maximal effect.
SMILES,HT1080-NT tox,ATXN viability,ATXN2 expr inh,KB-V1 MDR tox,KB-3-1 cytotox,HT1080 IDH1KD tx
C(=N\Nc1nncc2ccccc12)/c1ccccn1,?,?,?,i,?,5.2µM*
O=c1cc(N2CCN(c3ccccc3Cl)CC2)[nH]c(=O)n1Cc1ccc(F)cc1,?,i,-24%,21µM*,4.6µM*,2.6µM*
CC(O)CC(C(=O)NNc1ccccc1)C(=O)NNc1ccccc1 (stereo not given),1.3µM*,i,?,i,?,2.3µM*
CC(=O)Nc1ccccc1OCCCN1CCC(C(O)(c2ccccc2)c2ccccc2)CC1,?,i,-3%,?,i,?
CC[n+]1c(C)cc2c(sc3ccccc32)c1C,5.2µM*,i,-34%,i,2.6µM*,?
COc1ccc(C(=O)N/N=C/c2ccc(OC(=O)c3ccccc3)cc2)cc1,-3%,i,14%,i,i,6%
CC(=O)c1ccc(NC(=O)c2cc3c([nH]c2=O)CC(c2ccccc2)CC3=O)cc1 (stereo not given),nt,i,10%,?,i,nt
O=C(CSc1nnc2scc(-c3ccccc3)n12)N1CCN(Cc2ccccc2)CC1,-1%,i,15%,5.8µM*,i,-7%
O=c1c(-c2ccc(O)cc2)coc2cc(O[C@@H]3O[C@H](CO)[C@H](O)[C@H](O)[C@H]3O)ccc12,nt,nt,67%,nt,nt,nt
CCN(CC)S(=O)(=O)c1cccc(NC(=O)Nc2cccc(C(F)(F)F)c2)c1,?,?,22µM*,8.2µM*,7.3µM*,21µM*
CCC(=O)OC1=C(C(C)=O)N(Cc2ccccc2)S(=O)(=O)c2ccccc21,nt,i,15%,i,i,nt
COc1ccc(-c2nc3c4ccccc4ccn3c2Cc2cccc(F)c2)cc1OC,23µM*,?,11%,i,i,?
COc1ccc(C(=O)CC(Sc2ccccc2N)c2ccc(OC)cc2)cc1 (stereo not given),-8%,i,nt,i,23µM*,-23%
O=S(=O)(c1ccc(Cl)cc1)N1CCN(S(=O)(=O)N2CCCCCC2)CC1,10%,i,2%[11.3 µM],i,i,20%
CSc1nc(-c2ccccc2)c(-c2ccccc2)[nH]1,-10%,i,-1%,12µM*,?,-17%
COc1ccc(CC(N)c2csc(NC(=O)c3cccc(OC(F)(F)F)c3)n2)cc1 (stereo not given),21µM*,i,?,?,?,21µM*
COCc1cc(C)nc2c1C(=O)NC(c1ccc(Br)cc1)N2Cc1ccccc1 (stereo not given),nt,i,13%,i,i,nt
COc1cc2c(cc1OC)C(=O)N1[C@H]3c4cc(Cl)ccc4OC[C@@H]3[C@H](c3ccccc3)[C@]1(C)C(=O)N2,-11%,i,-14%,?,?,?
O=C(Nc1ccc(Cl)cc1)Nc1nnc(-c2ccncc2)s1,8%,?,?,2.6µM*!,?,11%
COc1cccc(/C=N/NC(=O)CNC(=O)c2cccnc2)c1O,?,i,?,i,i,12µM*
CS(=O)(=O)Nc1ccc(OCc2ccccc2)cc1,-2%,i,41%,i,i,-8%
Cc1cc(C)nc(NC(=O)c2ccc(Br)cc2)n1,6%,i,34%,i,i,8%
CCN(Cc1ccccc1)S(=O)(=O)c1cc(Br)cc2c1N(C(=O)C1CC1)CC2,nt,i,-16%,i,i,nt
COc1cc(C(=O)Nc2ccc(S(=O)(=O)N3CCc4ccccc43)cc2)cc(OC)c1OC,-6%,i,18%,5.8µM*,?,-18%
O=C(Nc1cccnc1)c1ccc(COCC(F)(F)F)cc1,-14%,i,1%,?,i,-4%
SMILES,HT1080-NT tox,ATXN viability,ATXN2 expr inh,KB-V1 MDR tox,KB-3-1 cytotox,HT1080 IDH1KD tx
CCN(C(C)=O)c1nc(CSc2nnc(NC(C)C)s2)cs1,12%,i,-2%,23µM*,i,7%
Brc1ccc(/C=C2\C=Cc3ccccc32)cc1,nt,nt,nt,i,i,nt
CCc1nc(N(CC)CC)c2oc3ccccc3c2n1,-21%,i,-9%,i,i,-15%
Cc1cccc(-n2c(SCC(N)=O)nc3c(c2=O)C2(CCCC2)Cc2ccccc2-3)c1,?,i,-10%,3.3µM*,?,?
N#Cc1c(NC(=O)c2cccc3ccccc23)sc2c1CCCC2,nt,nt,12%,nt,nt,nt
Cc1sc(NC(=O)CN2CCOCC2)nc1-c1ccc2c(c1)CCN2S(=O)(=O)c1ccccc1,?,i,-21%,4.1µM*,?,?
CCOC(=O)c1c(NC(=O)CCN2CCOCC2)sc2c1CC(C)(C)OC2,3%,i,4%,16µM*,i,-6%
CCOC(=O)c1ccc(N(C(=O)c2ccccc2)c2ccccc2)cc1,nt,nt,nt,i,i,nt
CCOC(=O)C1CCN(CC(O)COCc2ccc3c(c2)OCO3)CC1 (stereo not given),1%,i,2%,i,i,2%
CCCCC(=O)OCc1cc(=O)n2nc(C3CCCCC3)sc2n1,nt,i,5%,i,i,nt
Cc1cccc(NC(c2nnc(-c3ccccc3)o2)c2ccc(F)cc2Cl)c1C (stereo not given),nt,i,7%,i,i,nt
COc1ccc(C2c3cc4c(cc3OC(NNC(N)=O)C2C)OCO4)cc1 (stereo not given),?,i,-5%,9.2µM*,6.5µM*,16µM*
O=C(O)c1sc2cc(C(F)(F)F)cnc2c1-c1ccccc1,-5%,i,-3%,i,i,-1%
Cc1cccc(-n2nnnc2SCC(=O)c2cc(C)n(Cc3ccco3)c2C)c1,-20%,i,-15%,18µM*,i,?
N#C/C(=C(/O)COC(=O)CSc1ccc2ccccc2c1)c1nc2ccccc2[nH]1,-1%,20µM*,?,i,?,6%
Cc1ccccc1Cn1cnc2c(NS(C)(=O)=O)c(C)c(C)cc21,-7%,i,-8%,16µM*,?,-11%
